Assay results published in PubChem BioAssay (Tox21).
Results filed as inconclusive are left out. More than one record can exist for a structure, and the calls need not agree. Calls of active or inactive are those of the source. Unless noted, calls follow the shape of the full dose curve.

What was measured:
[1] = Nuclear factor erythroid 2-related factor 2/antioxidant responsive element (Nrf2/ARE) small molecule agonists: qHTS cell viability counter screen in human keratinocytes (AID 1919968; active = well fitted curve in the direction sought with a large enough effect in the repeat runs; an effect the other way counts as inactive or inconclusive; also: nearly all actives have a fitted effect of over 55% in size; also: potency is read from the fitted curve at half-maximal effect)
Procedure, shortened: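 In human HaCaT keratinocytes stably expressing an ARE-driven luciferase, compound exposure lasted 23 h at 37 C under 5% CO2. Viable cells are quantified with a protease-based fluorogenic reagent (CellTiter-Fluor) read 1 h after addition.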

[2] = target: Gonadotropin-releasing hormone receptor (Homo sapiens) (UniProt P30968); experiment: Human gonadotropin-releasing hormone receptor (GnRHR) small molecule agonists, calcium flux assay in GnRHR-HEK293 cells (AID 1920063); also: nearly all actives have a fitted effect of over 35% in size
Procedure, shortened: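 Intracellular calcium rise is the read-out: engineered human GnRHR HEK293 cells, dye-loaded, are exposed to DMSO-dissolved compounds and fluorescence at Ex/Em 480/540 is tracked for 3 min.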

[3] = target: KiSS-1 receptor (Homo sapiens) (UniProt Q969F8); experiment: Human kisspeptin (KISS1R) small molecule agonists, calcium flux assay in KISS1R-HEK293 cells (AID 1920064; active = well fitted curve in the direction sought with a large enough effect in the repeat runs; an effect the other way counts as inactive or inconclusive)
Procedure, shortened: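 Concentration-response testing used 15 concentrations in triplicate on human KISS1R-expressing HEK293 cells. Calcium-dependent fluorescence (Ex/Em 480/540) was followed kinetically for 3 min after compound transfer.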

[4] = G protein-coupled receptor (GPCR) small molecule agonists, calcium flux assay: HEK293 wild type cell line counter screen (AID 1920065)
Procedure, shortened: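 Fluorescence intensity signals activation. After overnight (18 h) culture and a 1 h calcium dye load at 37 C, compounds are added by pin tool and the plate read at 480/540 nm for 3 min in 1 s steps.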

[5] = p53 small molecule agonists, cell-based qHTS assay with rat liver microsomes (AID 1963578)
Procedure, shortened: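 Compound in DMSO added to p53RE-bla cells 5 h post-plating; rat microsomes/NADPH 0.5 mg/mL final; 16 h, 37 C; LiveBLAzer 2 h RT.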

[6] = p53 small molecule agonists, cell-based qHTS assay with human liver microsomes: qHTS cell viability counter screen (AID 1963579); also: nearly all actives have a fitted effect of over 45% in size; also: potency is read from the fitted curve at half-maximal effect
Procedure, shortened: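 HLM-supplemented (0.5 mg/mL final) and NADPH-supplemented (0.5 mg/mL final) p53RE-bla cultures, 4,000 cells per well, were dosed with compounds in DMSO for 16 h at 37 C; luminescent ATP detection (CellTiter-Glo, 30 min, room temperature) quantified surviving cells.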

[7] = p53 small molecule agonists, cell-based qHTS assay with rat liver microsomes: qHTS cell viability counter screen (AID 1963580); also: nearly all actives have a fitted effect of over 45% in size; also: potency is read from the fitted curve at half-maximal effect
Procedure, shortened: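 Cytotoxicity counter screen: intracellular ATP read by CellTiter-Glo luminescence in the p53 reporter wells. HCT-116 p53RE-bla cells were treated for 16 h at 37 C alongside rat liver microsomes and NADPH, each 0.5 mg/mL final.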

[8] = p53 small molecule agonists, cell-based qHTS assay: qHTS cell viability counter screen (AID 1963581); also: nearly all actives have a fitted effect of over 45% in size; also: potency is read from the fitted curve at half-maximal effect
Procedure, shortened: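 Luminescence from CellTiter-Glo, reflecting ATP content, serves as the cytotoxicity measure; it is taken after the 2 h reporter substrate step in HCT-116 p53RE-bla cells dosed for 16 h at 37 C.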

[9] = cAMP Responsive Elements (CRE) small molecule antagonists, cell-based qHTS assay (AID 1963591; active = well fitted inhibition curve with a large enough effect in the signal ratio in the repeat runs, not every such curve was filed as active; the % refers to the signal ratio)
Procedure, shortened: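 Stimulation used NKH477 at a final 0.25 uM for 3 h in compound-treated CRE-bla HEK293T cells, seeded 18 h beforehand. Reporter activity was measured with LiveBLAzer B/G FRET substrate after 2 h at room temperature.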

[10] = target: Beta-2 adrenergic receptor (Homo sapiens) (UniProt P07550); experiment: Adrenergic beta2 receptor (ADRB2) small molecule antagonists, cell-based qHTS assay (AID 1963592); also: nearly all actives have a fitted effect of over 50% in size; also: potency is read from the fitted curve at half-maximal effect; as to activity change, negative = inhibition: series mostly up to about 92 µM
Procedure, shortened: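 Assay format: CHO-ADRB2 cells, 18-20hr seeding at 37C/5% CO2, then compound plus 1nM isoproterenol agonist mix for 0.5hr RT. Homogeneous time-resolved fluorescence cAMP detection after 1hr, expressed as 665/615 nm ratio.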

[11] = target: D(2) dopamine receptor (Homo sapiens) (UniProt P14416); experiment: Dopamine D2 receptor (DRD2) small molecule agonists, cell-based qHTS assay (AID 1963594); also: nearly all actives have a fitted effect of over 35% in size
Procedure, shortened: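 cAMP accumulation in DRD2-HEK293 cells measured by HTRF after 1 h detection; compounds added 10 min before NKH477 (200nM […]) forskolin-analogue stimulation, 30 min at room temperature, with Ro20-1724 present at 0.1 mM final.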

[12] = target: D(2) dopamine receptor (Homo sapiens) (UniProt P14416); experiment: Dopamine D2 receptor (DRD2) small molecule antagonists, cell-based qHTS assay (AID 1963595; active = well fitted inhibition curve with a large enough effect in the signal ratio in the repeat runs, with a control signal flat; the % refers to the signal ratio; also: potency is read from the fitted curve at half-maximal effect)
Procedure, shortened: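 Cells were plated and grown for 24 h at 37 °C. Ro20-1724 (0.1 mM final) went in first, then compound for 10 min. NKH477 (200 nM) with quinpirole (12 nM) followed for 30 min at RT, then HTRF detection reagents for 1 h.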

[13] = p53 small molecule agonists, cell-based qHTS assay (AID 1963582; active = well fitted activation curve with a large enough effect in the signal ratio in the repeat runs, not every such curve was filed as active; the % refers to the signal ratio)
Procedure, shortened: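 After plating, p53RE-bla cells sat 5 h in the incubator; compounds or DMSO vehicle were pinned in; a 16 h incubation at 37 C followed; FRET substrate was added and, 2 h later at RT, fluorescence was measured.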

[14] = target: 5-hydroxytryptamine receptor 2A (Homo sapiens) (UniProt P28223); experiment: 5-hydroxytryptamine receptor 2A (HTR2A) small molecule antagonists, cell-based qHTS assay (AID 1963586); also: nearly all actives have a fitted effect of over 45% in size; also: potency is read from the fitted curve at half-maximal effect
Procedure, shortened: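 CHO cells stably expressing human HTR2A were plated for 18 h at 37 C, then loaded with calcium dye for 1 h. Compounds were preincubated 5 min at room temperature before DOI (4 nM solution) was added. Kinetic fluorescence was read for 3 min.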

[15] = target: 5-hydroxytryptamine receptor 2A (Homo sapiens) (UniProt P28223); experiment: 5-hydroxytryptamine receptor 2A (HTR2A) small molecule agonists, cell-based qHTS assay (AID 1963587); also: nearly all actives have a fitted effect of over 30% in size
Procedure, shortened: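 Kinetic calcium-flux fluorescence (2 min, 1 sec intervals) after compound addition in agonist mode. HTR2A-CHO cells were cultured 18 h, then dye-loaded 1 h at 37 C.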

[16] = target: Muscarinic acetylcholine receptor M1 (Homo sapiens) (UniProt P11229); experiment: Cholinergic receptor muscarinic 1 (CHRM1) small molecule antagonists, cell-based qHTS assay (AID 1963588); also: nearly all actives have a fitted effect of over 40% in size; also: potency is read from the fitted curve at half-maximal effect
Procedure, shortened: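 Compounds were tested at 15 concentrations in three independent runs. Dye-loaded CHRM1-CHO cells were exposed 5 min at room temperature before stimulation by acetylcholine added at 50nM. Intracellular calcium was read kinetically on FDSS for 3 min.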

[17] = target: Muscarinic acetylcholine receptor M1 (Homo sapiens) (UniProt P11229); experiment: Cholinergic receptor muscarinic 1 (CHRM1) small molecule agonists, cell-based qHTS assay (AID 1963589); also: nearly all actives have a fitted effect of over 35% in size
Procedure, shortened: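 Fluorescent calcium dye reports M1 activation in stably transfected CHO cells. Compounds, 15 concentrations, added after 1 h dye loading at 37 C; kinetic reading at 1 sec intervals.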

[18] = cAMP Responsive Elements (CRE) small molecule agonists, cell-based qHTS assay (AID 1963590)
Procedure, shortened: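 Compound exposure lasted 3 h at 37 C/5% CO2 in CRE-bla HEK 293T cells grown in assay medium with 10% dialyzed FBS and 25 mM HEPES. Reporter signal came from LiveBLAzer B/G FRET substrate, 2 h, room temperature.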

[19] = target: Beta-2 adrenergic receptor (Homo sapiens) (UniProt P07550); experiment: Adrenergic beta2 receptor (ADRB2) small molecule agonists, cell-based qHTS assay (AID 1963593);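 also: CHO cells stably overexpressing human ADRB2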
Procedure, shortened: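 CHO cells stably over-expressing ADRB2 were plated overnight at 37C, then dosed with compounds plus a stimulation mix containing 100uM IBMX and 25uM Ro-20-1724 for 0.5hr at room temperature. cAMP was measured by HTRF competition, 1hr.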
% is scaled to controls: 0 for no effect and ±100 for the full control effect.

Beta-2 adrenergic receptor (Homo sapiens), sequence (P07550 whole entry, looked up): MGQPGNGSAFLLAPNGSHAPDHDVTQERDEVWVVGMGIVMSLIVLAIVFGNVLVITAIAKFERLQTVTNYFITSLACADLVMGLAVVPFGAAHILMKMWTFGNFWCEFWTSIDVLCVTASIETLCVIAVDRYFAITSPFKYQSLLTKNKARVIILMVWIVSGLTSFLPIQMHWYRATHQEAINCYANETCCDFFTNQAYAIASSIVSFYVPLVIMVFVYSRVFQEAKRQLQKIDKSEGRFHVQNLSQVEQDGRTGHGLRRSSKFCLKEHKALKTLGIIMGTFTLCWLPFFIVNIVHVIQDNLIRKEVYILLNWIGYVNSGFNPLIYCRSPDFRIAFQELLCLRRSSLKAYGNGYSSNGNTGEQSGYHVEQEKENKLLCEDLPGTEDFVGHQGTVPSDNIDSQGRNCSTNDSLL
Gonadotropin-releasing hormone receptor (Homo sapiens), sequence (P30968 whole entry, looked up): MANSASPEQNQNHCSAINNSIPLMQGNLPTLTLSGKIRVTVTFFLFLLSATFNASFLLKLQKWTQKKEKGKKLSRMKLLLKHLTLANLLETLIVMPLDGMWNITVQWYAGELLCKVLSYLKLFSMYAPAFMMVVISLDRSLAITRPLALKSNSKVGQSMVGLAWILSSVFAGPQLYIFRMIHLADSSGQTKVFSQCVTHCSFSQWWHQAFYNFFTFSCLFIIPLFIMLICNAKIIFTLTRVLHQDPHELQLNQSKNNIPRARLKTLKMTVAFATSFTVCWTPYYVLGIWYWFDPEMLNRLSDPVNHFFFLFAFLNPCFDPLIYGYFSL
KiSS-1 receptor (Homo sapiens), sequence (Q969F8 whole entry, looked up): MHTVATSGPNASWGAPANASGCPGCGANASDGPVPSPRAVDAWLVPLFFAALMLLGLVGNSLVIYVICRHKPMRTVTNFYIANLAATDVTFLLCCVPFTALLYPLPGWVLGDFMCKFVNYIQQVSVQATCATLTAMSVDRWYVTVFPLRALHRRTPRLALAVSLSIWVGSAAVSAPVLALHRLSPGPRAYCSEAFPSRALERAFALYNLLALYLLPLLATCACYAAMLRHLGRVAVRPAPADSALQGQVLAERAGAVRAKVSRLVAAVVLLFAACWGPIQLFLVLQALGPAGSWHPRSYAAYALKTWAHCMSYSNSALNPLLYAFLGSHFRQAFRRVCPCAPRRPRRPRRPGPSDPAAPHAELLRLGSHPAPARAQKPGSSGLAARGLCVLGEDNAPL
D(2) dopamine receptor (Homo sapiens), sequence (P14416 whole entry, looked up): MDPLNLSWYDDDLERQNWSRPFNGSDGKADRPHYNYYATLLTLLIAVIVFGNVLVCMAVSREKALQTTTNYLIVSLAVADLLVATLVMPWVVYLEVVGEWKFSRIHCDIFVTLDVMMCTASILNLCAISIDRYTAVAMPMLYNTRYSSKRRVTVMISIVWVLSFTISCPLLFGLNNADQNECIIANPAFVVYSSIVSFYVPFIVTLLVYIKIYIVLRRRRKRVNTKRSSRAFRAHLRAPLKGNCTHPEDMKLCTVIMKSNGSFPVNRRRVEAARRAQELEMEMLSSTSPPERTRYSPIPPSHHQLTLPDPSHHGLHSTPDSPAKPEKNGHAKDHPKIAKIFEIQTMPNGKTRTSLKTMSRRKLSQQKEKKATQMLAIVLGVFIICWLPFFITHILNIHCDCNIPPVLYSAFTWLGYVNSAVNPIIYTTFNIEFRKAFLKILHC
Muscarinic acetylcholine receptor M1 (Homo sapiens), sequence (P11229 whole entry, looked up): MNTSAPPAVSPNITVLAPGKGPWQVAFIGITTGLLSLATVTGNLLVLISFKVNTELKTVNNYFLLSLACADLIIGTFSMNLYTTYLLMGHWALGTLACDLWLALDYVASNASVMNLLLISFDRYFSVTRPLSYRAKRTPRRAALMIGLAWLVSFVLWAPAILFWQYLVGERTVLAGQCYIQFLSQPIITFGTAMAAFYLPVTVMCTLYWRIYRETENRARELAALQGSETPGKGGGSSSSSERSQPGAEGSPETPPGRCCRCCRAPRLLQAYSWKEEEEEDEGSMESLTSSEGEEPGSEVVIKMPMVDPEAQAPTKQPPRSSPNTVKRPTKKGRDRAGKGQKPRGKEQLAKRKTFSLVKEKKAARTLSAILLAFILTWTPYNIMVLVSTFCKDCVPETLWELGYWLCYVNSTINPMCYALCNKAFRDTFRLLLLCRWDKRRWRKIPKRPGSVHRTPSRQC
5-hydroxytryptamine receptor 2A (Homo sapiens), sequence (P28223 whole entry, looked up): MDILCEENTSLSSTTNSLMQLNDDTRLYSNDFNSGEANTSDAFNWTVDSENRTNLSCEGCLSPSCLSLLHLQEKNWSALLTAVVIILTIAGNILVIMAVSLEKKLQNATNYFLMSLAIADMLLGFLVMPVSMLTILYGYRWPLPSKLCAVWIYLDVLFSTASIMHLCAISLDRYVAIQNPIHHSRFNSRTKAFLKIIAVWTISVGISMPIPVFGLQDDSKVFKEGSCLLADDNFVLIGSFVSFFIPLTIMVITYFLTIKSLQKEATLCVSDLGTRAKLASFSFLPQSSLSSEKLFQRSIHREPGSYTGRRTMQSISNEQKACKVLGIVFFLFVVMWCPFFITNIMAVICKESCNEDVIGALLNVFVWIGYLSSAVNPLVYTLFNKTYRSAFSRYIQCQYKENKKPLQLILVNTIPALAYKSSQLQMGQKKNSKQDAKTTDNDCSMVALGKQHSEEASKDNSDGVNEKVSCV

NC[C@H]1O[C@H](O[C@H]2[C@H](O)[C@@H](O[C@H]3O[C@H](CO)[C@@H](O)[C@H](N)[C@H]3O)[C@H](N)C[C@@H]2N)[C@H](O)[C@@H](O)[C@@H]1O
inactive: activity change, negative = cytotoxicity [1] 2.11% [at 8.39 µM] | activity change [2] -0.795% [at 5.22 µM, stronger effect = higher value] | activation [3] 3.49% [at 6.97 µM] | activation [4] -1.23% [at 5.23 µM] | activation [5] 6.15% [at 5.99 µM] | activity change, negative = cytotoxicity [6] 4.31% [at 5.99 µM] | activity change, negative = cytotoxicity [7] 3.51% [at 5.99 µM] | activity change, negative = cytotoxicity [8] 2.96% [at 5.99 µM] | activity change, negative = inhibition [9] -1.06% [at 8.39 µM] | activity change, negative = inhibition [10] 0.292% [at 8.39 µM] | activation [11] 0% [at 8.39 µM] | activity change, negative = inhibition [12] -3.37% [at 8.38 µM]

C=Cc1c(C)c2cc3[nH]c(cc4nc(cc5nc(cc1[nH]2)C(C)=C5CCC(=O)O)C(CCC(=O)O)=C4C)c(C)c3C=C
inactive: Potency [1] | Potency [2] | Potency [3] | Potency [4] | Potency [5] | Potency [7] | Potency [8] | Potency [13] | Potency [14] | Potency [15] | Potency [16] | Potency [17] | Potency [18] | Potency [9] | Potency [10]

CCSCC
active: Potency [6] 19.3 µM
inactive: Potency [1] | Potency [2] | Potency [3] | Potency [4] | Potency [7] | Potency [8] | Potency [14] | Potency [15] | Potency [17] | Potency [18] | Potency [9] | Potency [10] | Potency [11] | Potency [12]

CCCCOCCOCCOCc1cc2c(cc1CCC)OCO2
41.3 µM (active) and inactive: Potency [8]
inactive: Potency [1] | Potency [2] | Potency [3] | Potency [4] | Potency [6] | Potency [7] | Potency [14] | Potency [15] | Potency [16] | Potency [17] | Potency [18] | Potency [10] | Potency [19] | Potency [11] | Potency [12]

CS(C)=O
inactive: Potency [1] | Potency [2] | Potency [3] | Potency [4] | Potency [5] | Potency [6] | Potency [7] | Potency [8] | Potency [18] | Potency [9] | Potency [10] | Potency [19] | Potency [11] | Potency [12]

COC(=O)C1=C(C)NC(C)=C(C(=O)OCCc2ccc(N3CCN(C(c4ccccc4)c4ccccc4)CC3)cc2)C1c1cccc([N+](=O)[O-])c1 (stereo not given)
inactive: Potency [1] | Potency [2] | Potency [3] | Potency [4] | Potency [5] | Potency [6] | Potency [7] | Potency [8] | Potency [14] | Potency [15] | Potency [16] | Potency [17] | Potency [9] | Potency [10] | Potency [19] | Potency [12]

CCOC(=O)c1ccc(N(C)C)cc1
inactive: Potency [1] | Potency [2] | Potency [3] | Potency [4] | Potency [6] | Potency [7] | Potency [8] | Potency [14] | Potency [15] | Potency [17] | Potency [9] | Potency [10] | Potency [19] | Potency [11] | Potency [12]

CCc1cccc2c(CCO)c[nH]c12
inactive: Potency [1] | Potency [2] | Potency [3] | Potency [4] | Potency [5] | Potency [7] | Potency [13] | Potency [14] | Potency [16] | Potency [17] | Potency [9] | Potency [10] | Potency [19] | Potency [11] | Potency [12]

CC(N=C(NC#N)Nc1ccncc1)C(C)(C)C (stereo not given)
inactive: Potency [1] | Potency [2] | Potency [3] | Potency [4] | Potency [6] | Potency [7] | Potency [8] | Potency [14] | Potency [15] | Potency [16] | Potency [17] | Potency [18] | Potency [10] | Potency [11] | Potency [12]

C=CC(=O)NC(C)(C)C
inactive: Potency [1] | Potency [2] | Potency [3] | Potency [4] | Potency [6] | Potency [7] | Potency [8] | Potency [14] | Potency [15] | Potency [16] | Potency [17] | Potency [18] | Potency [9] | Potency [10] | Potency [11]

Brc1ccccc1-c1ccccc1
active: Potency [14] 17.8 µM
inactive: Potency [1] | Potency [2] | Potency [3] | Potency [4] | Potency [5] | Potency [6] | Potency [7] | Potency [13] | Potency [16] | Potency [17] | Potency [18] | Potency [9] | Potency [10] | Potency [12]

Cc1c(N)c(=O)n(-c2ccccc2)n1C
inactive: Potency [1] | Potency [2] | Potency [3] | Potency [4] | Potency [6] | Potency [7] | Potency [8] | Potency [14] | Potency [15] | Potency [16] | Potency [17] | Potency [18] | Potency [9] | Potency [10] | Potency [19] | Potency [11] | Potency [12]

CSc1ccc(C=O)cc1
inactive: Potency [1] | Potency [2] | Potency [3] | Potency [4] | Potency [6] | Potency [7] | Potency [8] | Potency [14] | Potency [15] | Potency [17] | Potency [18] | Potency [9] | Potency [10] | Potency [12]

CN1CCN(c2ccccc2/C=C2\SCCN(c3ccc(Cl)c(Cl)c3)C2=O)CC1
active: Potency [1] 43.3 µM | Potency [7] 45.8 µM | Potency [16] 7.48 µM | Potency [10] 0.77 µM | Potency [12] 54.5 µM
inactive: Potency [2] | Potency [3] | Potency [4] | Potency [5] | Potency [6] | Potency [8] | Potency [13] | Potency [14] | Potency [17] | Potency [18] | Potency [9]
